Anthrax LF prot: blocks Bacillus anthracis lethal factor protease | multiplex microsphere protease cleavage assay, LF | inhibition, % at 10 µM | actives 0.12% (n = 360,000); note: plate controls were buffer without enzyme for full effect and enzyme alone for no effect
Bead autofluor: counter-screen for toxin protease inhibitors: compound fluorescence. compound autofluorescence counterscreen, microsphere flow cytometry; stronger effect = higher value. fluorescence intensity (no concentration beside the values). actives 3.1% (n = 360,000). AID 624483; in the data active = fluorescence intensity above about 16000; inconclusive = no clear call, values can overlap the other calls
BoNT-F LC inh: inhibitors of Botulinum neurotoxin F light chain protease; actives 0.22% (n = 360,000); inhibition, % at 10 µM; Multiplex microsphere protease cleavage assay, flow cytometry; AID 588497; in the data active = inhibition above about 35%, passing the limit was not always enough; inconclusive = no clear call, values can overlap the other calls; note: plate controls were buffer without enzyme for full effect and enzyme alone for no effect
BoNT A protease: BoNT A light chain protease inhibition | multiplex microsphere protease substrate cleavage, flow cytometry | inhibition, % at 10 µM | actives 0.17% (n = 360,000) | AID 588499; note: plate controls were buffer without enzyme for full effect and enzyme alone for no effect
PriA SSB inh: K. pneumoniae PriA-SSBct interaction inhibition | inhibition, % at 33 µM | AID 1272365 | AlphaScreen SSBct-PriA binding, biotinylated peptide | actives 0.6% (n = 430,000); in the data active = inhibition mostly above about 37%, no sharp cut-off; inactive = mostly below about 20%;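 note: plate controls were negative control peptide for no effect and reference peptide for full effect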
Starred values were filed as active, the others as inactive; ? = inconclusive; . = no result given. Sampled rows, rich in hits. Any-hit rate of the full collection: about 3.1%. Cut-off read from the data, not from the text of the source, unless noted: active = inhibition above about 30%; inconclusive = no clear call, values can overlap the other calls; inactive = below that.

SMILES	Anthrax LF prot	Bead autofluor	BoNT-F LC inh	BoNT A protease	PriA SSB inh
CCN1/C(=C/C=C/C=C/C=C/c2sc3ccccc3[n+]2CC)Sc2ccccc21	-75	1654	-250	8	.
CCCS(=O)(=O)N1CCc2ccc(NC(=O)C3CCCCC3)cc2C1	.	.	.	.	7
Cn1c(-c2ccc3c(c2)OCO3)cnc1N	-4	19330*	-9	2	15
Cc1ccc(C)c(NC(=O)Cn2nnc(-c3ccc(N4CCOCC4)cc3)n2)c1	-2	3912	-4	0	-4
Nc1c(C(=O)OCC2CCCO2)c2nc3ccccc3nc2n1C1CCCC1 (stereo not drawn)	0	32531*	-29	-20	-24
O=C(Cc1csc(NS(=O)(=O)c2ccc(Cl)cc2)n1)Nc1ccc2c(c1)OCCO2	.	.	.	.	-9
CCCCc1ccc(Nc2nc(CCC)cc(=O)[nH]2)cc1	0	2387	-7	0	-4
Cc1ccc(-c2nn(C)c(=O)c3ccccc23)cc1S(=O)(=O)N1CCCC1	-7	5862	-2	0	-11
N=c1oc2ccc3ccccc3c2cc1-c1nc(-c2ccccc2)cs1	32*	7671	23	34*	-8
Cc1cc(N2CCCC2)nc(Nc2ccc(NC(=O)Nc3ccc(F)cc3)cc2)n1	.	.	.	.	-7
CCc1nnc2ccc(N3CCN(S(=O)(=O)c4ccc(Cl)s4)CC3)nn12	.	.	.	.	-24
O=C(c1cc(-c2ccc3c(c2)OCO3)on1)N1CCN(c2ccccc2)CC1	-6	18888*	3	6	0
CC(C)(C)NC(=O)NC(=O)COC(=O)CCCc1c[nH]c2ccccc12	-3	24864*	-9	-3	13
CN(C)c1nc(NS(=O)(=O)c2ccc(Cl)cc2)nc(N(C)C)n1	-3	16435*	-3	0	1
CC(=CC(=O)c1ccccc1)Nc1ccc2c(c1)OCO2	.	.	.	.	41*
CC1(C)C(=O)NCCN1C(=O)C1CCCN1S(=O)(=O)c1ccc(F)cc1 (stereo not drawn)	.	.	.	.	-7
Cc1cc(N2CCC(C(=O)N3CCN(c4cccc(C)c4C)CC3)CC2)n2ncnc2n1	-6	17532*	-6	-5	6
CCc1ccccc1-n1c(-c2ccncc2)n[nH]c1=S	-3	22962*	-2	-2	-3
Cc1ccc(-c2cnc(NC(=O)CCC(=O)N3CCCCC3)n2C)cc1	-5	4122	-4	0	2
CCOC(=O)C1=C(C)NC2=C(C(=O)CC(C)(C)C2)C1c1ccc(N(C)C)cc1 (stereo not drawn)	-2	24751*	-7	-3	8
CC1=CC(C)(C)N2C(=O)C(=Nc3ccc(O)cc3)c3cccc1c32	-5	3284	0	0	40*
COc1cc(C2NC(=O)NC(C)=C2C(=O)OC(C)(C)C)ccc1OCC(N)=O (stereo not drawn)	2	21970*	-8	?	-3
O=C(Cn1nnc(-c2ccc(OCc3ccccc3F)cc2)n1)N1CCOCC1	-2	22617*	-2	0	-14
Cc1nc(-c2cccc(NC(=O)C3(c4cccs4)CCCC3)c2)cs1	.	.	.	.	-5
Cn1c(=O)c2c(ncn2CN2CCN(C(=O)c3ccco3)CC2)n(C)c1=O	.	.	.	.	-9
SMILES	Anthrax LF prot	Bead autofluor	BoNT-F LC inh	BoNT A protease	PriA SSB inh
Cc1cc(NC(=O)COC(=O)c2c(C)nn(Cc3ccccc3Cl)c2Cl)no1	-7	24183*	-4	-3	-4
O=C(Nc1ccon1)C(Sc1ccccc1)c1ccccc1 (stereo not drawn)	-3	23273*	1	?	-7
CCOC(=O)N1CCN(C(=O)CSCc2nc(-c3ccccc3C)oc2C)CC1	-4	16597*	-3	-1	-4
Cc1cc(NC(=O)C2COc3ccccc3O2)n(C(C)C)n1 (stereo not drawn)	.	.	.	.	-13
CCCCC(CC)C1OCC(CN2CCCCC2)O1 (stereo not drawn)	-10	4297	?	-8	-7
O=[N+]([O-])c1cc(C=NO)ccc1SCc1ccccc1Cl	.	.	.	.	0
COc1ccc(CCNC(=O)C2CCCN(Cc3nc(-c4ccccc4C)oc3C)C2)cc1OC (stereo not drawn)	-1	21174*	-7	?	0
O=C(CSc1ccc(F)cc1)N(CCn1cccn1)c1nc2c(C(F)(F)F)cccc2s1	.	.	.	.	-29
CC(C)Oc1cccc(C(=O)O)c1	-6	18055*	8	?	-7
COc1ccc(-c2ccc(S(=O)(=O)NCCSC3CCOCC3)cc2)cc1	.	.	.	.	-19
O=C(CC1C(=O)NCCN1C(=O)Nc1ccccc1)Nc1ccc2c(c1)OCCO2 (stereo not drawn)	-3	16409*	-5	0	-12
C/C=C/c1ccc(OCC(O)CN2CCN(c3cccc(Cl)c3)CC2)c(OC)c1 (stereo not drawn)	.	.	.	.	36*
COc1ccc2[nH]c(=O)c(CN(C(=O)NC3CCCCC3)C3CCCCC3)cc2c1	2	10095	-4	0	-4
O=C(CSc1ncc(-c2ccccc2)[nH]1)N1CCCc2ccccc21	.	.	.	.	39*
Cc1nnc(SCCCNC(=O)Nc2ncccn2)s1	.	.	.	.	9
CC1CCCC(C)N1C(=O)c1cc2cc(Cl)cc(Cl)c2oc1=O (stereo not drawn)	.	.	.	.	-9
CS(=O)(=O)Cc1ccc(C(=O)Nc2nc(-c3ccccn3)cs2)cc1	.	.	.	.	17
COc1ccccc1C(=O)NC(C)C(c1cccs1)N1CCN(C)CC1 (stereo not drawn)	-1	23363*	1	0	-16
CO[C@H](C#N)c1ccco1	.	.	.	.	-18
O=C(O)c1ccc(CSc2nnc(COc3ccccc3)o2)cc1	1	4864	7	2	3
Cc1ccc(-c2noc(CCCC(=O)N3CCOCC3)n2)cc1	-1	20543*	5	4	-20
COc1ccc(CNC(=O)COC(=O)CC2CC3CCC2C3)cc1OC (stereo not drawn)	0	2524	-5	0	-14
Cc1cc(C)c(C(=O)OCCNC(=O)c2cccnc2)cc1C	-3	9383	11	1	2

Screens deposited in PubChem BioAssay by several laboratories.
